target: Glucose transporter (Leishmania mexicana) (UniProt O61059); test: ST_JUDE_LEISH: Cytotoxicity at 2uM final concentration against transgenic Leishmania Mexicana promastigotes LmGT2 that are glucose transport deficient and complemented with the L. Mexicana glucose transporter 2. Activity is measured by DNA content using SYBR green in vitro; assay type: functional

**Q.** Which inhibition does the source give for N#Cc1cccc(Nc2nccc(Nc3ccc(Oc4ccccc4)cc3)n2)c1 here?
**A.** 0.2%

**Q.** Which inhibition does the source give for CCn1c(-c2nonc2N)nc2c(-c3cccc(NC(=O)Nc4cccc(C(F)(F)F)c4)c3)ncc(OCCCN)c21 here?
**A.** 0.62%

**Q.** How did the inhibition turn out when CC(=NNC(=N)N)c1ccc2c(ccc3ccccc32)c1 was run?
**A.** 0.58%

**Q.** Which inhibition does the source give for CCc1cc(-c2onc(C)c2-c2cc3ccccc3o2)c(O)cc1OC here?
**A.** -0.24%

**Q.** With O=C1CCCN1CCCNCc1cccc(-c2ccc(-c3nc4cc(C(F)(F)F)ccc4[nH]3)cc2)c1 as the molecule, how does the inhibition read?
**A.** 13%

**Q.** Which inhibition does the source give for O=C(/C=C/c1ccc(Cl)c(Cl)c1)NCCCCCN1CCC(NC(=O)Nc2cc(Cl)nc(Cl)c2)CC1 here?
**A.** 0.44%

**Q.** For N=C(N)NCCN(Cc1ccccc1)c1ccccc1, which inhibition is on record?
**A.** 2.3%

**Q.** For COc1ccc2nccc([C@@H](O)CN3CCC(NC(=O)C(c4ccsc4)N4CCN(c5ccccc5OC)CC4)CC3)c2c1 (stereo not given in full), which inhibition is on record?
**A.** 0.49%

**Q.** Which inhibition does the source give for CS(=O)(=O)N1CC2(CCN(CCC(NC(=O)/C=C/c3ccccc3)c3ccc(Cl)c(Cl)c3)CC2)c2ccccc21 (stereo not given) here?
**A.** 1.25%

**Q.** How did the inhibition turn out when CC[C@H](C)CNC(=O)c1cncc(-c2cccc(CNCCCc3ccccc3)c2)c1 was run?
**A.** 4.25%

**Q.** Which inhibition does the source give for CC(=O)Oc1ccc(C(=O)Oc2ccccc2C#CC#N)cc1OC(C)=O here?
**A.** -1.3%

**Q.** Which inhibition does the source give for COc1ccc2nccc([C@@H](O)CN3CCC(NCc4ccc5c(c4)N(C)C(=O)CO5)CC3)c2c1 here?
**A.** 0.03%

**Q.** Cc1c(CC(=O)NCCC2CCN(CCCCCNC(=O)/C=C/c3ccc(Cl)c(Cl)c3)CC2)sc2ccc(Cl)cc12 was tested. Which inhibition did it give?
**A.** 6.13%

**Q.** Cc1cccc2nc(-c3cccc(-c4cccc(NC(=O)c5csnn5)c4)c3)[nH]c12 was tested. Which inhibition did it give?
**A.** -0.76%

**Q.** CN(C)C(=O)O[C@@H]1CN[C@H](C#Cc2cc3ncnc(Nc4ccc5c(cnn5Cc5cccc(F)c5)c4)c3s2)C1 was tested. Which inhibition did it give?
**A.** 10.1%

**Q.** With CCN(CC)CCCN(CCCN(CC)CC)c1cc(C)nc(Nc2ccc3cc(Br)ccc3c2)n1 as the molecule, how does the inhibition read?
**A.** 3.03%

**Q.** CC(C)(C)c1ccc(NC(=O)c2cccc(CN3CCCN(CC4CCCCC4)CC3)c2)cc1 was tested. Which inhibition did it give?
**A.** 3.88%

**Q.** Which inhibition does the source give for Cc1cccc2nc(-c3cccc(-c4cccc(NC(=O)c5ccncc5)c4)c3)[nH]c12 here?
**A.** 4.27%

**Q.** With COCCN1CCC(NCC(C)(C)c2nc(-c3ccc(Cl)c(O)c3)c(-c3ccncc3)[nH]2)CC1 as the molecule, how does the inhibition read?
**A.** 6.49%

**Q.** Which inhibition does the source give for CN(CC(=O)Nc1ccc(F)c(F)c1F)c1ncnc2sc(-c3ccccc3)cc12 here?
**A.** 2.74%

**Q.** For Cc1cccc2nc(-c3ccc(-c4ccc(NC(=O)Nc5ccc(F)c(F)c5F)cc4)cc3)[nH]c12, which inhibition is on record?
**A.** 7.14%

**Q.** With O=C(Nc1ccc(Cl)cc1F)N[C@H]1CCN(CCCCCNC(=O)C2CC2c2ccc(Cl)c(Cl)c2)C1 (stereo not given in full) as the molecule, how does the inhibition read?
**A.** 8.63%

**Q.** With CC(C)NCc1cccc(-c2ccc(-c3nc4cc(C(F)(F)F)ccc4[nH]3)cc2)c1 as the molecule, how does the inhibition read?
**A.** 6.87%

**Q.** With CCOC(=O)c1ccc(NCc2ccccn2)cc1 as the molecule, how does the inhibition read?
**A.** 2.96%

**Q.** COc1cc(F)c2ncc(C#N)c(CCN3CCC(NCc4ccc5c(c4)OCCO5)CC3)c2c1 was tested. Which inhibition did it give?
**A.** 93.9%

**Q.** How did the inhibition turn out when CC(C)(C)c1ccc(CN2CCC(CNC(=O)c3cc(-c4ccccc4Cl)cs3)C2)cc1 (stereo not given) was run?
**A.** 1.29%

**Q.** Which inhibition does the source give for CC1CN(Cc2ccccc2)CCN1c1ccc(NC(=O)c2ccc(F)cc2)cc1 (stereo not given) here?
**A.** -3.4%

**Q.** How did the inhibition turn out when Cc1[nH]c(CNCCCNc2cc(=O)c3ccccc3[nH]2)c(Br)c1Br was run?
**A.** -0.49%

**Q.** How did the inhibition turn out when O=C1c2ccccc2C(=O)N1CCOc1c(Br)cc(Br)cc1CNCCCNc1cc(=O)c2ccccc2[nH]1 was run?
**A.** 3.03%

**Q.** How did the inhibition turn out when Oc1ccc2ccccc2c1C=NNc1nc(=Nc2ccccc2)nc(N2CCOCC2)[nH]1 was run?
**A.** 0.2%

**Q.** How did the inhibition turn out when CCCCCN1CCC(NC(=O)c2ccc(C(=O)Nc3ccc(C(C)C)cc3)cc2)CC1 was run?
**A.** -5.29%

**Q.** For Fc1cccc(COc2ccc(Nc3ncnc4ccc(C#C[C@H]5CCCN5)cc34)cc2Cl)c1, which inhibition is on record?
**A.** 2.2%

**Q.** For N#Cc1cccc(NC(=O)Nc2ccc(-c3csc(-c4nc5ccccc5[nH]4)c3)cc2)c1, which inhibition is on record?
**A.** 3.91%

**Q.** COC(=O)CCCCCOc1cc(Cc2cnc(N)nc2N)cc(OC)c1OC was tested. Which inhibition did it give?
**A.** 0.35%

**Q.** CCCCOc1ccccc1C(=O)NCc1csc(-c2ccccc2)n1 was tested. Which inhibition did it give?
**A.** 0.41%

**Q.** COc1c(C2CCN(CCCCNC(=O)c3cc(-c4ccc(Cl)cc4)oc3C)CC2)ccc2c1CCCC2 was tested. Which inhibition did it give?
**A.** 5.26%

**Q.** Which inhibition does the source give for Clc1ccc2c(NN=Cc3ccco3)ccnc2c1 here?
**A.** 0.47%

**Q.** CCc1sc(CN(CCCNc2cc(=O)c3ccccc3[nH]2)Cc2sc(CC)c(Br)c2-c2ccsc2)c(-c2ccsc2)c1Br was tested. Which inhibition did it give?
**A.** 5.33%

**Q.** For CC(C)N1CCC(N(Cc2ccc(-c3ccc(C(F)(F)F)cc3)cc2)C(=O)Cn2c(CCc3cccc(F)c3F)nc(=O)c3cccnc32)CC1, which inhibition is on record?
**A.** 0.94%

**Q.** How did the inhibition turn out when O=C(NCCCN1CCN(c2cccc(Cl)c2)CC1)c1ccc(-c2nc3cc(Cl)c(Cl)cc3[nH]2)c(F)c1 was run?
**A.** 1.68%
